Rab9 promoter act – activators of Rab9 promoter; Potency, µM (top dose mostly 9.22 µM), inactives show top-dose activation, negative = inhibition, actives largely listed as activators; actives 2.8% (n = 320,000); Huh7 Rab9 promoter-luciferase reporter, luminescence, 24 h; AID 485297; also: % of control where 0% means no effect; nearly all actives have a fitted effect of over 60% in size
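Rab9 promoter-driven luciferase in stably transfected Huh7 cells; 1500 cells/well rested 2 h, exposed to compound in DMSO for 24 h at 37 °C, 5% CO2. Luminescence read 10 min after adding luciferase reagent at ambient temperature.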
SMN2 splice enh – SMN2 splice variant enhancement | actives 2.8% (n = 210,000) | HEK293 SMN2-luciferase splicing reporter, luminescence, 30-36 h | Potency, µM (top dose mostly 46.1 µM), inactives show top-dose activity change, positive = activation, hits mostly activators; also: % of control where 0% means no effect; nearly all actives have a fitted effect of over 55% in size
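HEK293 cells carry an SMN2 […]–luciferase reporter in which exon 7 inclusion puts luciferase in frame. Cells were plated 10-12 h before compound addition, then incubated 30-36 h at 37C. ONE-Glo luminescence was read; sodium butyrate at 4.5 mM final served as control.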
FLuc counter – inhibits or activates purified firefly luciferase, miR-21 counter-screen; purified FLuc, Km substrates, luminescence inhibition; Potency, µM (highest dose often 57.5 µM), without a hit: at the highest dose activity change, negative = inhibition, hits mostly inhibitors; actives 6.9% (n = 360,000);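 also: plate controls were vehicle for no effect and reference inhibitor for full effect; nearly all actives have a fitted effect of over 55% in size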
Target sequence (P08659 whole entry, looked up): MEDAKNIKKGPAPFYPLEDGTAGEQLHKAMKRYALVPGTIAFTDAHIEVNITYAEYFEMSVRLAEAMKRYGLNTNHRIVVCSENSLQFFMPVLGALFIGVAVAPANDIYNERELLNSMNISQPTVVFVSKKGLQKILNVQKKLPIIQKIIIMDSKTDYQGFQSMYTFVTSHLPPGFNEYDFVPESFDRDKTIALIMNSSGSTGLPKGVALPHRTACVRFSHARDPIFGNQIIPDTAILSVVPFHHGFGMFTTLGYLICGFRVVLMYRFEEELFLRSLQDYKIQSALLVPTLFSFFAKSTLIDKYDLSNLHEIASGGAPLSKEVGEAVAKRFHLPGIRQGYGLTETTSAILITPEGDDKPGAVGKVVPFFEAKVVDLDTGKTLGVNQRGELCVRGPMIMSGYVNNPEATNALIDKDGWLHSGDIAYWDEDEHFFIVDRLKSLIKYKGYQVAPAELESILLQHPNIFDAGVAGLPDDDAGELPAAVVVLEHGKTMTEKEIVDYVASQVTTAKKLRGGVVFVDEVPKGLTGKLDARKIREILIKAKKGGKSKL
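Biochemical qHTS of compounds, final roughly 60 µM downward over six points, against 10 nM purified firefly luciferase using Km concentrations of substrates (10 uM D-luciferin, 10 uM ATP) in Tris acetate pH 7.5 buffer; luminescence output.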
ELG1 DNA repair – inhibitors of ELG1-dependent DNA repair in HEK293T cells | HEK293T ELG1-luciferase reporter, luminescence, 16 h; DNA damage induced by 5-fluorouridine | Potency, µM (titrated, usually from 46.1 µM), without a hit: at the highest dose activity change, negative = inhibition, hits mostly inhibitors | actives 2.3% (n = 330,000) | AID 504467; also: % is scaled to controls: 0 for no effect and ±100 for the full control effect; nearly all actives have a fitted effect of over 55% in size
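Reporter activity after DNA damage by 5-fluorouridine is monitored. Compound-treated cells incubate 16 hr at 37 °C, then ONE-Glo is added for 30 min before luminescence reading.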
NPC1 prom act – activators of NPC1 promoter; Huh7 NPC1 promoter luciferase reporter, 24 h; Potency, µM (doses to about 9.22 µM), for the others: top-dose activation, usual class: activators; actives 2.4% (n = 320,000); also: % of control where 0% means no effect; nearly all actives have a fitted effect of over 60% in size
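Stably transfected Huh7 (NPC1 promoter→luciferase), 1500 cells/well in Opti-MEM + 10% FBS, 2 h settle, then compound 24 h at 37 °C. Luminescence after 10 min with Amplite reagent.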
ELG1 genotox – genotoxicity induction in ELG1-luciferase HEK293T cells; HEK293T ELG1-luciferase reporter, luminescence, 16 h; AID 504466; Potency, µM (titrated, usually from 46 µM), for inactives: at the highest dose activity change, positive = activation, actives largely listed as activators; actives 1.3% (n = 330,000); also: % of control where 0% means no effect; nearly all actives have a fitted effect of over 60% in size
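Reporter readout depends on ELG1 protein level, which increases with genetic stress. After 16 hr compound exposure at 37 °C, luciferase activity was quantified using ONE-Glo.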
* marks the source's active call; other numbers are inactive results; ? = inconclusive; . = not tested or not shown; [ ] = another dose, or the depositor's remark. Rows were chosen to be rich in hits. Some 9.4% of all compounds tested hit in one or more screens of this group. Calls follow the shape of the dose curve; as a rule, active = well fitted curve in the direction sought with a large enough effect; inconclusive = small, poorly fitted or top-dose-only effect, or another doubt; inactive = no such curve, though single readings can be large; an effect the other way counts as inactive or inconclusive. Potency is read from the fitted curve at half-maximal effect.

SMILES | Rab9 promoter act | SMN2 splice enh | FLuc counter | ELG1 DNA repair | NPC1 prom act | ELG1 genotox
CCOC(=O)c1c(C)n(-c2ccccc2)c2ccc(OC(=O)c3ccccc3Cl)cc12 | . | -6% | 6% | . | . | .
O=C(c1ccc(Cl)c(S(=O)(=O)N2CCCCCC2)c1)N1CCN(c2ccccc2O)CC1 | 2% | -85% | 0% | 16µM* | 2% | -12%
CCOC(=O)c1c(C)[nH]c(C2=NNC(=NC3CC3)SC2)c1C | ? | -79% | 0.6µM* | ? | ? | 0.58µM*
CS(=O)(=O)c1ccc2nc(NC(=O)c3ccc(=O)[nH]c3)sc2c1 | 7% | . | 6.7µM* | 17% | -7% | 6%
Cc1cccc(NC(=O)CSc2nc3ccccc3nc2N2CCOCC2)c1C | . | 4% | 1% | . | . | .
CCCn1c(=O)c(C(=O)N/N=C/c2ccc(F)cc2)c(O)c2ccccc21 | -6% | . | 1% | 2% | 1% | -3%
CCCn1nnc(NC(=O)Cc2ccccc2)n1 | -2% | 2% | 0% | 12% | -3% | 0%
CCOc1ccccc1CNC(=O)CN1C(=O)CCCc2ccccc21 | . | . | -2% | . | . | .
CCC(C)(C)c1ccc(OC(=O)c2cccnc2Cl)cc1 | 6% | . | 4.8µM* | 12% | -1% | ?
Cc1ccc(C(=O)OCC(=O)c2ccccc2)cc1 | 0.56µM* | . | 1.9µM* | ? | 0.32µM* | 0.58µM*
COc1ccc(NC(=O)Nc2cccc(C)n2)cc1 | ? | 11µM* | 8.5µM* | ? | ? | 12µM*
O=C(O)c1ccc(N=N/C(=N\Nc2ccc(C(=O)O)cc2)c2ccccc2)cc1 | ? | . | 17µM* | ? | ? | 12%
O=C(O)COn1c(-c2ccccc2)nc2ccc(Cl)cc21 | 26% | ? | 4.8µM* | ? | 10% | ?
CCCC[n+]1ccn(-c2nc3ccccc3nc2[N-]S(=O)(=O)c2ccccc2)c1 | -8% | -8% | 2% | 12% | 0% | 1%
O=C(Nc1ccc2[nH]ncc2c1)c1ccccc1Cl | 3.5µM* | . | 9.5µM* | ? | 4µM* | ?
Cc1c(C(=O)Nc2cc(F)ccc2F)sc2nc3n(c(=O)c12)CCCCC3 | 1.6µM* | . | -7% | ? | 2.8µM* | 16µM*
O=C(O)COc1ccc(/C=N/NC(=O)c2cn(-c3ccccc3)nc2-c2ccccc2)cc1 | -1% | . | 4.8µM* | -2% | 0% | 3%
O=C(NC1CCCCC1)c1ccc(CSc2nc3ccncc3n2Cc2cccc(F)c2)cc1 | . | 17% | ? | . | . | .
O=C(CCc1ccccc1)NNC(=O)c1ccccc1F | -3% | . | 0% | 8% | 0% | 1%
Cc1ccc(-c2nc(-c3ccncc3)no2)c(Cl)c1 | ? | . | 0.48µM* | ? | 0.63µM* | 0.46µM*
CCc1cccc(C)c1NC(=O)CN(C)S(=O)(=O)c1cccc2nsnc12 | . | -16% | -2% | . | . | .
COCCCNC(=O)C1CCN(c2ncnc3c2nc2n3CCCCC2)CC1 | . | . | -6% | . | . | .
O=C(Nc1cccc(F)c1)C1CCN(c2nc3ccccc3[nH]2)CC1 | . | . | 4% | . | . | .
O=C(N[C@@H]1C/C=C\C[C@@H](CC(=O)N(CCO)Cc2ccccc2)C(=O)NC[C@H](c2ccccc2)OC1=O)OCC1c2ccccc2-c2ccccc21 | . | . | . | 15µM* | . | -1%
O=C(NCc1ccco1)c1cc(-c2ccc(F)cc2)on1 | 2.8µM* | 21% | ? | ? | 2.5µM* | ?
SMILES | Rab9 promoter act | SMN2 splice enh | FLuc counter | ELG1 DNA repair | NPC1 prom act | ELG1 genotox
CC1CC(C)CN(CCCNC(=O)c2ccc3nc(N4CCCCC4)sc3c2)C1 (stereo not given) | ? | . | -12% | ? | 0.45µM* | ?
COc1ccc(C2CC(=O)Nc3c2c(=O)[nH]c2nc4ccccc4n32)cc1 (stereo not given) | . | -5% | -13% | . | . | .
O=C(N/N=C/c1ccc2c(c1)OCO2)c1cccnc1 | 13% | . | 27µM* | ? | 28% | 24%
Cc1ccccc1NS(=O)(=O)c1cccc(-c2nnc(-c3ccccc3)o2)c1 | -4% | -10% | -1% | ? | -5% | -5%
O=C(Nc1nccs1)c1cc(Cl)ccc1[N+](=O)[O-] | 2% | -16% | 2% | -5% | 0% | -5%
CCCCCNc1nc(-c2ccccc2)cs1 | 2.8µM* | 20% | 1.9µM* | ? | 4µM* | 7.3µM*
COc1ccc(C(=O)c2oc3ccc(OC)cc3c2N)cc1 | 2.8µM* | 14µM* | 7.6µM* | ? | 2.8µM* | 13µM*
CN(C)c1cccc(C(=O)Nc2ccc(N3CCOCC3)cc2)c1 | ? | ? | 21µM* | ? | 22% | ?
CCOC(=O)N/N=C/c1cn(CCCOc2ccc(C)cc2)c2ccccc12 | ? | -70% | -3% | -2% | 1.8µM* | -1%
O=C(CSC1=NCCN1)c1ccccc1 | . | -7%[9.22 µM] | . | . | . | .
O=C(CCN1C(=O)c2ccccc2Sc2ncccc21)Nc1ccc(F)cc1 | . | . | -5% | . | . | .
Cn1c(-c2ccccc2O)cc2ccccc21 | -3% | -17% | -5% | 0% | -6% | -3%
O=C(Nc1ccc(N2CCOCC2)c(Cl)c1)c1ccccc1Cl | ? | . | 27µM* | ? | 26% | ?
Cc1ccc(OCC(=O)Nc2ccccc2F)cc1C | ? | . | 9.5µM* | ? | 22% | 10µM*
CCOC(=O)N1CCC2(CC1)OC(=O)C(C)=C2C(=O)NCc1cccc(F)c1 | . | . | -1% | . | . | .
Cc1ccc(NC(=O)C(=O)C2C(=O)Nc3ccccc32)cc1 (stereo not given) | ? | . | 12µM* | ? | ? | ?
CC(c1ccccc1)N(CCC(c1ccccc1)C1CCOC(C)(C)C1)C(=O)c1ccco1 (stereo not given) | 1% | -27% | -1% | 23µM* | -1% | -12%
COc1cc(OC)cc(C(=O)Nc2nc(-c3ccccc3)c(-c3ccccc3)o2)c1 | 1% | -27% | -3% | 13µM* | -1% | 0%
CCn1c(=O)n(CC)c2cc(S(N)(=O)=O)c(C)cc21 | 0% | 16% | 2%[2.3 µM] | 13% | 0% | 4%
COc1ccc(-n2nc3c(N4CCCC(C(=O)NCCc5ccc(C)cc5)C4)nnc(C)c3c2C)cc1 (stereo not given) | . | . | -12% | . | . | .
Cc1ccc(OCc2nc(-c3ccc(C(=O)N4CCN(c5ccccc5F)CC4)cc3)oc2C)cc1 | . | . | -10% | . | . | .
O=C1C=C(NCc2ccccc2)CCC1 | 0% | 8% | 4% | 6% | -2% | 0%
Cc1ccc(Cn2ccn(CC(=O)Nc3ccccc3C(F)(F)F)c(=O)c2=O)cc1 | . | . | 3% | . | . | .
Cc1cccc(-n2ccnc2SCC(=O)Nc2nccs2)c1C | 2% | -41% | -1% | ? | 0% | -3%
